Assay [1] addresses Rap guanine nucleotide exchange factor 3 (Homo sapiens) (UniProt O95398). As to the kind of experiment: Confirmatory qHTS for agonist of cAMP-regulated guanine nucleotide exchange factor 3 (EPAC1) (AID 1645881).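 Also: EPAC1 catalysed release of BODIPY-GDP from Rap1B seen as fluorescence loss; 100% = effect of cAMP agonist control; nearly all actives have a fitted effect of over 75% in size.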 In general terms: qHTS replaces the single test concentration by a dilution series.
Assay [2] deals with Rap guanine nucleotide exchange factor 4 (Homo sapiens) (UniProt Q8WZA2). As to the kind of experiment: Confirmatory qHTS for agonist of cAMP-regulated guanine nucleotide exchange factor 4 (EPAC2) (AID 1645884).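 Also: nucleotide exchange releases bodipy-GDP from Rap1 and this lowers its fluorescence; % is scaled to controls: 0 for no effect and ±100 for the full control effect; nearly all actives have a fitted effect of over 65% in size.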
Sequence of Rap guanine nucleotide exchange factor 4 (Homo sapiens) (Q8WZA2 whole entry, looked up): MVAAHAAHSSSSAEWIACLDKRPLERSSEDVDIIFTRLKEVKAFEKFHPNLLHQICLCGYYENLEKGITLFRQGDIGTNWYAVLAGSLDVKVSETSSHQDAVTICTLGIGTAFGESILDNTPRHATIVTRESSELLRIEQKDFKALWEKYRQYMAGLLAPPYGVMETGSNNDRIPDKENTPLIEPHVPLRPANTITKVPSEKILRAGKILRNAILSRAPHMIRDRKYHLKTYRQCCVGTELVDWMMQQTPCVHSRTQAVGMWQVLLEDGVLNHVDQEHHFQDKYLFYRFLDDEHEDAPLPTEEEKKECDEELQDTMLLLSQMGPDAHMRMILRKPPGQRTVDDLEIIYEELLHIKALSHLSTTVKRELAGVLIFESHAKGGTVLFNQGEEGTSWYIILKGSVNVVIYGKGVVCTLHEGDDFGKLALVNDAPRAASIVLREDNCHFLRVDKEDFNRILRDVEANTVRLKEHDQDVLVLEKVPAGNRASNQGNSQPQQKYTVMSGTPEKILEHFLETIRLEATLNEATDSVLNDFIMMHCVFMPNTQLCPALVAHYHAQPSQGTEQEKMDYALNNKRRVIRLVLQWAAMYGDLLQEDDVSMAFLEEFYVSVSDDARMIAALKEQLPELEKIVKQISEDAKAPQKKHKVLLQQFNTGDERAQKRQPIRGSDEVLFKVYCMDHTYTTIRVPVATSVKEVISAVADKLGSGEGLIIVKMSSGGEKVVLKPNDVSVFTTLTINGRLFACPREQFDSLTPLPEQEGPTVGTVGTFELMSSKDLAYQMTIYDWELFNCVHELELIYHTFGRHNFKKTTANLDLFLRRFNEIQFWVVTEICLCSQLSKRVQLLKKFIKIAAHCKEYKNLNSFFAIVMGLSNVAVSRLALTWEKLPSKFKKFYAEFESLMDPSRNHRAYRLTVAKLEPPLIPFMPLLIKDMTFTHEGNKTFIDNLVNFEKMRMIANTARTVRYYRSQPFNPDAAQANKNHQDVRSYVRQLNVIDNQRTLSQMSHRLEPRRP
The target is the same in assay [3]. As to the kind of experiment: Confirmatory qHTS for antagonist of cAMP-regulated guanine nucleotide exchange factor 4 (EPAC2) (AID 1645885). Also: nearly all actives have a fitted effect of over 25% in size. Also: potency is read from the fitted curve at half-maximal effect. As to activity change, negative = inhibition: % is scaled to controls: 0 for no effect and ±100 for the full control effect.
The target of assay [4] is Rap guanine nucleotide exchange factor 3 (Homo sapiens) (UniProt O95398). Description: Counterscreen qHTS for agonist of cAMP-regulated guanine nucleotide exchange factor 3 (EPAC1) (AID 1645889). Also: % of control where 0% means no effect; nearly all actives have a fitted effect of over 40% in size. Put shortly:
(§1)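 Measured: fluorescence of BODIPY-GDP bound to Rap1B, which falls as exchange proceeds. Conditions include 50 uM competing GDP, 5 and 30 min reads, and a later cAMP challenge for antagonist detection.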

Assay [5] can be described thus: qHTS for Inhibitors of the vitamin D receptor (VDR): Hit Validation using a Texas Red Assay (AID 602201). Also: potency is read from the fitted curve at half-maximal effect. In outline: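 Fluorescence polarization (Ex 595/Em 615 nm) of Texas Red (7 nM) with 1.5 uM VDR-LBD and LG19078 (final concentrations). Compounds were incubated for 2 hours at room temperature.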
Assay [6] deals with Rap guanine nucleotide exchange factor 3 (Homo sapiens) (UniProt O95398). As to the kind of experiment: Counterscreen qHTS for antagonist of cAMP-regulated guanine nucleotide exchange factor 3 (EPAC1) (AID 1645888).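 Also: fluorescence loss as bound BODIPY-GDP is released from Rap1B; % of control where 0% means no effect.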 In outline:
as §1
(The purpose of a counterscreen is to sort out artefacts and off-target activity.)

Assay [7] addresses Tumor susceptibility gene 101 protein (Homo sapiens) (UniProt Q99816). Description: qHTS Assay for Iinhibitors of HIV-1 Budding by Blocking the Interaction of PTAP/TSG101: Hit Validation (AID 651600). Also: potency is read from the fitted curve at half-maximal effect; nearly all actives have a fitted effect of over 70% in size. Put shortly:
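Fluorescence polarization binding assay: Tsg101 binding domain (10 uM) mixed with compounds and FITC-labeled PTAP peptide (50 nM) in HEPES pH 7.5, 0.15 M NaCl, 0.01% Tween 20, EDTA, TCEP; 20 min at r.t.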

For assay [8], the target named is DNA polymerase eta (Homo sapiens) (UniProt Q9Y253). Description: qHTS for Inhibitors of Polymerase Eta: Confirmatory Assay for Cherry-picked Compounds (AID 720502). Also: potency is read from the fitted curve at half-maximal effect. The following applies: Pol eta primer extension, TAMRA/BHQ fluorescence, 10 min. In outline:
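Quenched-fluorescence replication assay: 10 nM Pol eta, 50 nM substrate final, 15 min compound preincubation at room temperature, 10 min kinetic reaction read at 525/598 nm.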

Assay [9] addresses Tyrosyl-DNA phosphodiesterase 1 (Homo sapiens) (UniProt Q9NUW8). As to the kind of experiment: Confirmation Assay for Inhibitors of Tyrosyl-DNA Phosphodiesterase (TDP1) (AID 489007). Also: potency is read from the fitted curve at half-maximal effect; nearly all actives have a fitted effect of over 40% in size. The conditions noted are these: recombinant human TDP1 enzymatic activity, dose-response. In outline: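 AlphaScreen read-out: streptavidin donor and anti-FITC acceptor beads (10 ug/ml) bind intact substrate, so Tdp1 removal of tyrosine-FITC lowers signal. Enzyme 1 nM, substrate 15 nM, 5 min reaction at room temperature after 15 min compound preincubation.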

A short description of assay [10]: qHTS for Inhibitors of Plasmodium falciparum (GB4) proliferation (AID 504315).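 Also: 0% = DMSO vehicle and -100% = 0.29 µM artemisinin control; nearly all actives have a fitted effect of over 50% in size.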 In outline:
(§2)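 Parasite growth measured as SYBR Green DNA fluorescence (ex 485, em 535 nm) after overnight lysis following 72 h culture at 37 °C, 0.3% parasitemia, 2.5% hematocrit. Values normalized against DMSO and 0.29 uM artemisinin controls, with plate-stack correction.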

Assay [11] is described as follows: qHTS for Inhibitors of Plasmodium falciparum (CP250) proliferation (AID 504320).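 Also: plate controls were DMSO vehicle for no effect and 0.29 µM artemisinin control for full effect.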 In outline: as §2
Assay [12] concerns the target ATPase family AAA domain-containing protein 5 (Homo sapiens) (UniProt Q96QE3). Description: qHTS screen for small molecules that inhibit ELG1-dependent DNA repair in human embryonic kidney (HEK293T) cells expressing luciferase-tagged ELG1: Hit Confirmation using MMS Stimulated ELG1 (AID 624249).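 Also: cells co-treated with MMS at 10 µM final alongside compound; luminescence of ELG1-luciferase fusion read with Amplight reagent; series mostly up to about 46 µM; % is scaled to controls: 0 for no effect and ±100 for the full control effect; nearly all actives have a fitted effect of over 60% in size.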 In outline: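 Reporter gene format: suppression of MMS-induced ELG1-luciferase signal in HEK293T cells. MMS is present at 10 µM final, compound incubation lasts 16 h, and detection is by Amplight luciferase reagent.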

Assay [13] is described as follows: qHTS screen for small molecules that inhibit ELG1-dependent DNA repair: Hit Confirmation with MMS Viability (AID 624251).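 Also: ELG1-luc HEK293T cells co-treated with 10 µM MMS; viability read 16 h after compound addition; % is scaled to controls: 0 for no effect and ±100 for the full control effect; nearly all actives have a fitted effect of over 60% in size.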 Put shortly: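 Sixteen hours of compound exposure with MMS at 10 µM final preceded a CellTiter-Glo viability readout in ELG1-luciferase HEK293T cells, which were dosed about 5 h after seeding.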

Inconclusive results are not listed. Values without a mark were called inactive. The list shows a part of the results. The source made the active and inactive calls. Calls follow the shape of the dose curve; as a rule, active = well fitted curve in the direction sought with a large enough effect; inconclusive = small, poorly fitted or top-dose-only effect, or another doubt; inactive = no such curve, though single readings can be large; an effect the other way counts as inactive or inconclusive.

Sequence of Rap guanine nucleotide exchange factor 3 (Homo sapiens) (O95398 whole entry, looked up): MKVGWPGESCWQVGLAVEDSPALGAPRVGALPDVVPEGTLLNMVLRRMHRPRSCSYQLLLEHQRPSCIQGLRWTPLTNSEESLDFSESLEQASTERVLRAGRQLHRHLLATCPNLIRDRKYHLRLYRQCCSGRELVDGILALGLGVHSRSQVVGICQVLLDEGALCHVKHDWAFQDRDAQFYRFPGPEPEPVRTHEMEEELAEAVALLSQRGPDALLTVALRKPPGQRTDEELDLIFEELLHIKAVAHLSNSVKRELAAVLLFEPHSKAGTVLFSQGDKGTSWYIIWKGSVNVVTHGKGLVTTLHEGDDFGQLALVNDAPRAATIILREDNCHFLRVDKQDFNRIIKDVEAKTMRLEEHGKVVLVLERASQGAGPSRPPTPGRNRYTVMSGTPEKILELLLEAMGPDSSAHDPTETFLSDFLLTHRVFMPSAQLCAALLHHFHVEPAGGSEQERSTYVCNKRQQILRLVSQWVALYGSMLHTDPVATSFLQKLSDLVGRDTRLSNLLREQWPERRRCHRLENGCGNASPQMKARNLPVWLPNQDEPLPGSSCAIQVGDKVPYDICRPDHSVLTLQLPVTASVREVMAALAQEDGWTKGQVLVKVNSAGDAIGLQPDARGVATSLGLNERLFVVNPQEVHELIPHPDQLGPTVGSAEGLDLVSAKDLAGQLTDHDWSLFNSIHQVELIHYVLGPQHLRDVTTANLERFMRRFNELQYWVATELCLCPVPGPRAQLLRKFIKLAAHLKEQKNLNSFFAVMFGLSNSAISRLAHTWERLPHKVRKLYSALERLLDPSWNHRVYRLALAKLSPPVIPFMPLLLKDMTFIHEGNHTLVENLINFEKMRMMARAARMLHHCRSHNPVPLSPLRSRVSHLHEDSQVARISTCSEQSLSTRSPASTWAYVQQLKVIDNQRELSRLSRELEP
Sequence of Tyrosyl-DNA phosphodiesterase 1 (Homo sapiens) (Q9NUW8 whole entry, looked up): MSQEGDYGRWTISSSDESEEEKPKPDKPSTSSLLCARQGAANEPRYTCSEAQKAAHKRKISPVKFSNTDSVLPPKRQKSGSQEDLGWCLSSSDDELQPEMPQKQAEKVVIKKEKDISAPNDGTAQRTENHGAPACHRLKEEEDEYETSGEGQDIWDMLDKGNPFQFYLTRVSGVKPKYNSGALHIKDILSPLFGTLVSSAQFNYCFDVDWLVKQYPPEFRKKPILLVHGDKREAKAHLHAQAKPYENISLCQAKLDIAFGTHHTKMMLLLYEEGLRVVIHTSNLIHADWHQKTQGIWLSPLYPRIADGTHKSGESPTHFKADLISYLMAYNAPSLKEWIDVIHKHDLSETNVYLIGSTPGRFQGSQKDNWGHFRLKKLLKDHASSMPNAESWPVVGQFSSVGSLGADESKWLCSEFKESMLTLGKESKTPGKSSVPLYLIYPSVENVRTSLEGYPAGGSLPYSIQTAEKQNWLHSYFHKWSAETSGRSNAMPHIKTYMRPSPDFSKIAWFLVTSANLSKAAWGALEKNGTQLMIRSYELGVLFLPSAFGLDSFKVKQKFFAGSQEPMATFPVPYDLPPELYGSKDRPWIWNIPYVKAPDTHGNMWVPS
Sequence of Tumor susceptibility gene 101 protein (Homo sapiens) (Q99816 whole entry, looked up, the tested form may be a part): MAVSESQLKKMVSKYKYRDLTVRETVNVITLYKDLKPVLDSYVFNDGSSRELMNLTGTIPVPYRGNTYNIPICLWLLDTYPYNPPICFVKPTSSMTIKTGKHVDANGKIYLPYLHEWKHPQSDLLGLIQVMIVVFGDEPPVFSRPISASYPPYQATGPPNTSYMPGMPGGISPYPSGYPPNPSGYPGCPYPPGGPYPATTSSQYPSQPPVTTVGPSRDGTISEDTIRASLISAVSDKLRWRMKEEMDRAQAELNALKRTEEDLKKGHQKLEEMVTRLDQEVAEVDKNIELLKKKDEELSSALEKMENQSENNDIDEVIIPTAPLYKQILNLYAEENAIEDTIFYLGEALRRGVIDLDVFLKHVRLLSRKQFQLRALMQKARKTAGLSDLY
Sequence of DNA polymerase eta (Homo sapiens) (Q9Y253 whole entry, looked up): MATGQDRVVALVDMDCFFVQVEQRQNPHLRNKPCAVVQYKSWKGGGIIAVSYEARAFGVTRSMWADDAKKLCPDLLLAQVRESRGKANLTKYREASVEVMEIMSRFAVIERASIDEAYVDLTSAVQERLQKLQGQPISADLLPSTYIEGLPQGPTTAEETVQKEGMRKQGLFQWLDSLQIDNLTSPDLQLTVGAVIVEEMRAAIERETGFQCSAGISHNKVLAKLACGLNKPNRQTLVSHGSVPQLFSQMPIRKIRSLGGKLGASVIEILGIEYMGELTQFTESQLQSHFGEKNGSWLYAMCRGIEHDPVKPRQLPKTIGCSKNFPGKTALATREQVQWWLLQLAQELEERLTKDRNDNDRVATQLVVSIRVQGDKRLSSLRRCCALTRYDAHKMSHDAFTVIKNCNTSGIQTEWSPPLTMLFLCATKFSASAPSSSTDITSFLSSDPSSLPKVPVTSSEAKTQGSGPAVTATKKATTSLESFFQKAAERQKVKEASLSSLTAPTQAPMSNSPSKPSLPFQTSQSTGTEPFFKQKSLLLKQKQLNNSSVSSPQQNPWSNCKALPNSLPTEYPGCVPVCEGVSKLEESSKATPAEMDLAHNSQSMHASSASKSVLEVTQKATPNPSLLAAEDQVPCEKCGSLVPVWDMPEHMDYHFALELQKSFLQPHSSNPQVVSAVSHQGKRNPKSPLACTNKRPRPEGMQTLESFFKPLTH

Regarding `CC1=NCCN1S(=O)(=O)c1c(C(C)C)cc(C(C)C)cc1C(C)C`, the Potency result in assay [1], in [2], in assay [3] and in assay [4] was “inactive” in each case.
With `CC1=NN(c2cccc(C(=O)O)c2)C(=O)/C1=C\C=C/c1ccccc1`, the Potency in assay [5] was 5.62 µM (active). Further, the Potency result in assay [1], in assay [2], in [3] and in assay [6] was “inactive” in each case.
As to `CCCn1c(/C=C/c2ccco2)nc2ccccc21`, the Potency result in assay [1] and in assay [3] was “inactive” each time. The activation in assay [2] is -2.96% [at 17.1 µM, percent relative to cAMP agonist control]; in assay [4] it was 26.1% [at 30.8 µM].
On to `Cc1c2cc(O)c(=O)cc-2oc2cc(O)c(O)cc12`, for which, in assay [7], the Potency was 1.83 µM (active). Moreover, the Potency result in assay [1] and in assay [3] was “inactive” each time. In addition, the activation in assay [2] is -3.29% [at 17.1 µM, percent relative to cAMP agonist control]; in assay [4] it was 0.526% [at 30.8 µM]. Also, in [6], the activity change, negative = inhibition was -2.73% [at 30.8 µM].
In the case of `CC1(C(=O)NS(=O)(=O)c2ccc3ccccc3c2)CCN1C(=O)Cc1ccc(-c2ccccc2)cc1` (stereo not drawn), the Potency entry in [1] and in assay [3] was “inactive” in each case. The activation is 1.72% [at 17.1 µM, percent relative to cAMP agonist control] in assay [2] and 21.8% [at 30.8 µM] in assay [4].
`CC1Sc2ccc(C#N)cc2N(Cc2cccc(C(F)(F)F)c2)C1=O` (stereo not drawn): the Potency result in assay [1], in assay [2], in [3] and in assay [4] was “inactive” throughout.
On to `CCC(C)Cn1c(O)cc2nn(-c3nc4ccccc4s3)c(=O)c-2c1C` (stereo not drawn), for which, in assay [8], the Potency is 75.7 µM (active). The Potency entry in assay [1] and in assay [3] was “inactive” each time. Besides, the activation in assay [2] was -0.693% [at 17.1 µM, percent relative to cAMP agonist control]. The activity change, negative = inhibition in [6] is -16.7% [at 30.8 µM].
Regarding `O=C(NNC(=O)c1cc2cc(Br)ccc2oc1=O)c1ccc(O)cc1O`, the Potency in assay [9] was 56.2 µM (active). Also, the Potency entry in assay [1], in assay [2], in [3] and in [6] was “inactive” each time.
As for `CC1(OC(=O)C2CCCC2)C(=O)C=C2C=C(c3ccsc3)N(Cc3ccco3)C=C2C1=O` (stereo not drawn), the outcome in assay [10] and in [11] was inactive. In addition, the Potency result in [1], in assay [2], in assay [3] and in [6] was “inactive” throughout.
As for `Cc1ccc(C)c(S(=O)(=O)N2CCN(C(=O)CCNC(=O)c3ccc(Br)cc3)CC2)c1`, the Potency entry in assay [1], in assay [2], in assay [3] and in assay [4] was “inactive” each time.
Consider `Cc1ccc(C)c(S(=O)(=O)N2CCN(C(=O)/C=C/c3ccco3)CC2)c1`, for which the Potency entry in [1], in [2], in assay [3] and in [4] was “inactive” throughout.
As for `COc1cccc(C(=O)/C=C/c2ccc(OCC#N)c(OC)c2)c1`, the Potency result in assay [1] and in assay [3] was “inactive” throughout. Further, the activation in assay [2] is 0% [at 17.1 µM, percent relative to cAMP agonist control]; in assay [4] it was 12.6% [at 30.8 µM].
Turning to `COc1cc(N)c(Cl)cc1C(=O)OCC(=O)c1ccc2c(c1)NC(=O)CO2`, the Potency entry in [12], in assay [1], in assay [2], in assay [3], in assay [6] and in [4] was “inactive” in each case. Further, the result in [13] was inactive.
Turning to `O=C(CSc1nccn1Cc1ccc(Cl)cc1)Nc1ccc2c(c1)OCO2`, the Potency result in [1], in assay [2], in assay [3] and in assay [4] was “inactive” in each case.
In the case of `CC(C)(C)OC(=O)N1CCC(c2c(C(=O)NCCN3CCC(Cc4ccccc4)CC3)cnn2-c2cccc(Cl)c2)CC1`, the Potency result in assay [1], in [2], in assay [3] and in assay [4] was “inactive” in each case.
For `O=C1C(Cl)=C(NS(=O)(=O)c2ccc([N+](=O)[O-])cc2)C(=O)c2ccccc21`, the Potency result in [5], in assay [1] and in [3] was “inactive” each time. In [2], the activation is 8.93% [at 17.1 µM, percent relative to cAMP agonist control]. Further, in [6], the activity change, negative = inhibition is 11.7% [at 30.8 µM].
Regarding `COc1ccc(N2C(=O)CSC23C(=O)N(Cc2cccc(C(F)(F)F)c2)c2ccccc23)cc1` (stereo not drawn), the Potency result in assay [1], in [2] and in assay [4] was “inactive” each time. Also, the outcome in [3] is “inactive [at 12.7 µM]”.
As for `COc1ccc(C(CC(=O)N2CCCC2)c2c(OC)cc(OC)c3c(-c4ccccc4)cc(=O)oc23)cc1` (stereo not drawn), the Potency in assay [9] was 2.24 µM (active). In addition, the Potency result in [1], in assay [2], in assay [3] and in [6] was “inactive” in each case.
Take `C/C(=N\NC(=O)c1ccc(N/N=C(\C)c2ccc(O)cc2)cc1)c1ccc(O)cc1`: the Potency result in assay [1] and in assay [3] was “inactive” throughout. For the same molecule, the activation in assay [2] was 15.6% [at 17.1 µM, percent relative to cAMP agonist control]; in assay [4], 11.7% [at 30.8 µM].
Turning to `COc1ccc2sc(-c3ccc(SC)cc3)c(C#CC(C)(C)O)c2c1`, the Potency entry in assay [1], in assay [2], in assay [3] and in assay [4] was “inactive” throughout.
On to `CCCCN1C(=O)C(NC(=O)c2ccc(C(C)(C)C)cc2)(C(F)(F)F)C(C(=O)OC)=C1C` (stereo not drawn), for which the Potency entry in assay [1], in assay [2], in assay [3] and in [4] was “inactive” throughout.
With `CCOc1cc(/C=C(/C#N)c2ccc(Cl)cc2)cc(Cl)c1OCC(=O)O`, the Potency result in assay [1] and in assay [3] was “inactive” in each case. Moreover, the activation in assay [2] was 3.22% [at 17.1 µM, percent relative to cAMP agonist control]; in [4], 10.8% [at 30.8 µM].
As for `Cc1cc(C)nc(SCC(=O)c2ccc(C)c(C)c2)n1`, the Potency entry in assay [1], in [2] and in [4] was “inactive” throughout. Besides, the Potency in assay [3] was 13.5 µM (active).
In the case of `CCCC[C@@H]1C[C@H]1[C@@H](NC(=O)c1ccco1)c1ccc(Cl)cc1`, the Potency result in assay [1], in assay [2], in assay [3] and in [4] was “inactive” each time.
